The values that follow come from paper PMC5540273 (PLoS ONE, 2017).

Among the test systems are SGK3; SGK; SIK2; SIK; SLK; SNRK; SRC; SRMS; SRPK1.
Conditions in all cases: concentration: 1 μM, replicates: in singlicate; n = 1
A further assay has as its system T1, SNARK.
T1 construct: gene NUAK2
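Further: KINOMEscan kinase panel screen.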

For the molecule `CNCc1ccc2nc(NC(=O)c3ccc(C(C)(C)C)cc3)cn2c1`, the “%Inh” value in the assay with SGK3 worked out at 31%; with SGK, 2%; in the assay with SIK2 it was 4%; in the assay on SIK, 3%; in the assay on SLK, 0%; in the assay on SNARK, 34%. The “%Inh” value in the assay with SNRK is on record as 20%; in the assay on SRC, 3%; in the assay on SRMS it was 0%; with SRPK1 it was 33%.

Consider `CCn1c(-c2c(N)noc2C)nc2cnccc21` [SB-737856], for which the “%Inh” value with SGK3 is 0%; with SGK, 0%; in the assay on SIK2 it was 0%; in the assay on SIK, 0%; in the assay with SLK, 4%; in the assay on SNARK it was 0%. Besides, the “%Inh” value with SNRK, with SRC, with SRMS and in the assay on SRPK1 was 0% in each case.

For the molecule `COC(=O)c1cccc(NC(=O)NC2CCN(c3ccnc(Nc4ccc(F)cc4)n3)C2)c1` (centres unmarked) [GSK1379725], the “%Inh” value in the assay with SGK3 was 0%; with SGK, 0%; with SIK2, 0%; with SIK, 2%; in the assay with SLK, 0%; with SNARK it was 0%. In addition, the “%Inh” value came out at 0% in the assay with SNRK, 0% in the assay with SRC, 0% in the assay on SRMS and 23% in the assay on SRPK1.

For `COc1ccc2cc(-c3nc(-c4ccccc4C(C)C)[nH]c3-c3ccncc3)ccc2c1` [SB-660566], the “%Inh” value was determined as 0% with SGK3; 0% in the assay on SGK; 0% with SIK2; 0% in the assay on SIK; 78% in the assay on SLK; 0% with SNARK. Moreover, the “%Inh” value with SNRK came out at 0%; with SRC it was 0%; with SRMS, 0%; in the assay with SRPK1, 7%.

For the molecule `Cl.Cl.Cl.N#Cc1ccc(CCNc2nccc(-c3cccc(CN4CCNCC4)c3)n2)cc1` [GSK2137462], the “%Inh” value with SGK3 came to 10%; in the assay on SGK, 0%; with SIK2, 2%; in the assay with SIK, 0%; in the assay on SLK, 6%; in the assay on SNARK it was 12%. The “%Inh” value in the assay on SNRK stood at 0%; with SRC, 15%; with SRMS it was 2%; with SRPK1 it was 21%.
